The record followed here is article PMC7862700, “An all-to-all approach to the identification of sequence-specific readers for epigenetic DNA modifications on cytosine”.

What all share (experiment): DAPPL (digital affinity profiling via proximity ligation, sequencing); 10 mM Tris-HCl pH 7.5, 50 mM NaCl, 1 mM DTT, 4% glycerol, room temperature, 30 min; GST-TFs on glutathione beads, 16-mer random dsDNA library, 0.1% formaldehyde crosslink after washing; high values mean tight binding
What all share (details): protein: recombinant; tags: N-terminal GST; dsDNA, one strand shown

The target in one assay is T1, ELK1 (Homo sapiens, UniProt P19419 1-428).
T1 sequence: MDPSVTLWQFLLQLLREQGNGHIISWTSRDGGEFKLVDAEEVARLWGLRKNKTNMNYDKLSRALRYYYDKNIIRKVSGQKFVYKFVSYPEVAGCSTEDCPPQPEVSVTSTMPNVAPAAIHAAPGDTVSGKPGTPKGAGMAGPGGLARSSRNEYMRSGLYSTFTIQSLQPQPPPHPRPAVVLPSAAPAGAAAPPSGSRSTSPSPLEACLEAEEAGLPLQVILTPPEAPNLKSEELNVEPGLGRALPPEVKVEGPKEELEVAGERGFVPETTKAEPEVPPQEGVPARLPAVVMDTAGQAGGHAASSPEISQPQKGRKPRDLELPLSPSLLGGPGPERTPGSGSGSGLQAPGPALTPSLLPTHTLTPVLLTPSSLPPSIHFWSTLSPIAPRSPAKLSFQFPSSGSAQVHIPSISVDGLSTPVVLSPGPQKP
An outline of the steps: (§1)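 Binding signal is given per hexamer as its read frequency for a factor divided by its frequency in the tag-only sample. GST-fused human transcription factors were expressed in yeast, captured on glutathione beads, barcoded with DNA and pooled with that sample, then incubated with 200 nmole of a 16-mer random double-stranded DNA library in Tris/NaCl/DTT/glycerol buffer for 30 min at room temperature. The pools were then washed, crosslinked, proximity-ligated, amplified by PCR and sequenced on an Illumina NextSeq500.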

The next assay concerns the target ELF1 (Homo sapiens, UniProt P32519 1-619). An outline of the steps:
as §1

A further assay addresses T2, ELK3 (Homo sapiens, UniProt P41970 1-407).
T2 sequence: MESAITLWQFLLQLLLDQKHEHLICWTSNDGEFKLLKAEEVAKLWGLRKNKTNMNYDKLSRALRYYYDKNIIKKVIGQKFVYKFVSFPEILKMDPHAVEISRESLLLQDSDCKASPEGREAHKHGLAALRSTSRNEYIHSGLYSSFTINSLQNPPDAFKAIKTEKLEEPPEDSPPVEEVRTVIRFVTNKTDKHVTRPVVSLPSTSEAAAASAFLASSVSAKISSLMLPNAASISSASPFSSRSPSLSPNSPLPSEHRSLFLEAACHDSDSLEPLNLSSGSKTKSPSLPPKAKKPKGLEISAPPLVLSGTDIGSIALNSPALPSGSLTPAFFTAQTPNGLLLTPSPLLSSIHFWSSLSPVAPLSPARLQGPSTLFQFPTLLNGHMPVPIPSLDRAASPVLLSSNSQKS
An outline of the steps:
as §1

The next assay concerns the target T3, SPIC (Homo sapiens, UniProt Q8N5J4 1-248).
T3 sequence: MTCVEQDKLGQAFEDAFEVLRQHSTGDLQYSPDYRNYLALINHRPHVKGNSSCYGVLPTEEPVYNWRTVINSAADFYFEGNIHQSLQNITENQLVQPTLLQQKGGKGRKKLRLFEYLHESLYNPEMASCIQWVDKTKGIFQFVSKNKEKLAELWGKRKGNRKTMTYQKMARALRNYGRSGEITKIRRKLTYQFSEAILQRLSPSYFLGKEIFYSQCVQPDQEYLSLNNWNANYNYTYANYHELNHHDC
An outline of the steps: as §1

The next assay has as its target T4, ELF3 (Homo sapiens, UniProt P78545 1-371).
T4 sequence: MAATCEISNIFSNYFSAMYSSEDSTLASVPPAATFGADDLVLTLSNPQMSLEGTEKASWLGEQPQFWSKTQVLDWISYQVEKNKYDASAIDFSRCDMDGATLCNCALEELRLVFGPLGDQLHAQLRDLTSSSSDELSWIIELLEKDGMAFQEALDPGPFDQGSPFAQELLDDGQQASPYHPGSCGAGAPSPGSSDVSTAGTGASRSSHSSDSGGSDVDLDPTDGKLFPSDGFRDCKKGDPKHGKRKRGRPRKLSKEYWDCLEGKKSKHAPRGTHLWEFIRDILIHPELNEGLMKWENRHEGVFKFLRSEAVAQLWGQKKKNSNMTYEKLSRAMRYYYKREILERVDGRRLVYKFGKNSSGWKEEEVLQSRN
An outline of the steps:
as §1

Another assay has as its target CRX (Homo sapiens, UniProt O43186 1-299). The method, boiled down: as §1
The target of another assay is T5, SPDEF (Homo sapiens, UniProt O95238 1-335).
T5 sequence: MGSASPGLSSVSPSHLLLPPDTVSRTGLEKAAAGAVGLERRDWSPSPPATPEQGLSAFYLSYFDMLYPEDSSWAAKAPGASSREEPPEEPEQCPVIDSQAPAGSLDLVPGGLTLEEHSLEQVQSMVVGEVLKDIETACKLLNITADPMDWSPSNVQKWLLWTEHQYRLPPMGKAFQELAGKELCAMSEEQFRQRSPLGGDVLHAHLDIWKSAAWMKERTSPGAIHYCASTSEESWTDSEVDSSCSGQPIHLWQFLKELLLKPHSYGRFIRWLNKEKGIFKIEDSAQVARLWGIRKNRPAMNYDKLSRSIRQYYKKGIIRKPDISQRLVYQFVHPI
The method, boiled down: as §1

The next assay concerns the target T6, ELK4 (Homo sapiens, UniProt P28324-2 1-405).
T6 sequence: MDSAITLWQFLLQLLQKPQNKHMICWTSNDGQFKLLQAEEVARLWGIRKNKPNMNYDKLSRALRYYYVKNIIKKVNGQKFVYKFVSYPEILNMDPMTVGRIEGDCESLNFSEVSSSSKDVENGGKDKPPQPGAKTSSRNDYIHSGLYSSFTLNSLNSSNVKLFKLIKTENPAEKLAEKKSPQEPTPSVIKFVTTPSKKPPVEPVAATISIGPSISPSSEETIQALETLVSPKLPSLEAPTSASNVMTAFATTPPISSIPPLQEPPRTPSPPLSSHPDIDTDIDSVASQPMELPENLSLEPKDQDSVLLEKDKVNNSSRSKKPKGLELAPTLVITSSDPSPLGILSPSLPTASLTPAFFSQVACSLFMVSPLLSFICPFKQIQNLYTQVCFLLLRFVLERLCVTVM
The method, boiled down: as §1

For a further assay, the target named is T7, ERF (Homo sapiens, UniProt P50548 1-548).
T7 sequence: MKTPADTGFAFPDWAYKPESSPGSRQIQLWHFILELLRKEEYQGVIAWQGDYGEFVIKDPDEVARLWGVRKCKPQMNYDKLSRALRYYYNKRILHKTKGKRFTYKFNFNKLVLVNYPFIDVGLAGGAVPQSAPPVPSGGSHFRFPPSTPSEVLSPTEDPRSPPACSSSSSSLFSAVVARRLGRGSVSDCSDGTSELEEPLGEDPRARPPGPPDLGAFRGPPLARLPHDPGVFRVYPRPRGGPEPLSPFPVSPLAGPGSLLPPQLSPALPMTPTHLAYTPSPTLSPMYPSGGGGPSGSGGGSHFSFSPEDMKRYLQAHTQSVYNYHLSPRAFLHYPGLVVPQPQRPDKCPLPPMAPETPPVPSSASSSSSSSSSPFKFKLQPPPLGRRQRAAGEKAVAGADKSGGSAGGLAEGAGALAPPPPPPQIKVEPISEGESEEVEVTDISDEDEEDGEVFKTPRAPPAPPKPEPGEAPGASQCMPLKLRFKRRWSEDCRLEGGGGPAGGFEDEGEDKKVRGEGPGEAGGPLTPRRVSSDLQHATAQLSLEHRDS
An outline of the steps: as §1

In another assay the target is T8, GABPA (Homo sapiens, UniProt Q06546 1-454).
T8 sequence: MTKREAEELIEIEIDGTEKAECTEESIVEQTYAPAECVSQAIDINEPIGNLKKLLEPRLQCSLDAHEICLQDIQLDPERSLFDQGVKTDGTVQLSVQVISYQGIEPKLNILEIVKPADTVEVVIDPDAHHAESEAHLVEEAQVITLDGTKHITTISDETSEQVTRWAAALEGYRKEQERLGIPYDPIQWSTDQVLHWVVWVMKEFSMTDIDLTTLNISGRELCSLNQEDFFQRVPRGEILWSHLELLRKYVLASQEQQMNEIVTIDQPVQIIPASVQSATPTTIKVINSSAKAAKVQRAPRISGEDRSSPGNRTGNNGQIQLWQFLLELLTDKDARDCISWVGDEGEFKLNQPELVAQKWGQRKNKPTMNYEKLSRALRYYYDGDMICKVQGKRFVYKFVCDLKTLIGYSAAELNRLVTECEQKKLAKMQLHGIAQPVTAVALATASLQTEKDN
An outline of the steps:
as §1

For a further assay, the target named is T9, EHF (Homo sapiens, UniProt Q9NZC4 1-300).
T9 sequence: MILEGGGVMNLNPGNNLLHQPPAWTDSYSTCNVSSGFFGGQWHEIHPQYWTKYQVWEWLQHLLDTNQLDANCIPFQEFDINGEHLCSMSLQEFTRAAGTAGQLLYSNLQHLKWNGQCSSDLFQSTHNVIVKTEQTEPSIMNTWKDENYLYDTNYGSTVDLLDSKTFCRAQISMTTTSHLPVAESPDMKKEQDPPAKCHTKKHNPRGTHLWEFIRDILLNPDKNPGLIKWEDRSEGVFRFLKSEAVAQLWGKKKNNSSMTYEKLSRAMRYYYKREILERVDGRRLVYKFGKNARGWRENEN
The method, boiled down: as §1

In a further assay the target is SPI1 (Homo sapiens, UniProt P17947 1-270). The method, boiled down: as §1
The target in the next assay is T10, FEV (Homo sapiens, UniProt Q99581 1-238).
T10 sequence: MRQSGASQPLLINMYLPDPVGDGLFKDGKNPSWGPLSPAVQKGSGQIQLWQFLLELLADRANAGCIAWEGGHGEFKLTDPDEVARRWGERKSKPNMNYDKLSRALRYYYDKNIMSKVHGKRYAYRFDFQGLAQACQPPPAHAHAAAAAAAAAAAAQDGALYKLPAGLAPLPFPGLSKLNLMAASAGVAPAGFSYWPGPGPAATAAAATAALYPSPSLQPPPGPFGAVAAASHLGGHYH
An outline of the steps: as §1

Another assay concerns the target ETV1 (Homo sapiens, UniProt P50549 1-477). An outline of the steps:
as §1

The next assay addresses T11, ETS2 (Homo sapiens, UniProt P15036 1-469).
T11 sequence: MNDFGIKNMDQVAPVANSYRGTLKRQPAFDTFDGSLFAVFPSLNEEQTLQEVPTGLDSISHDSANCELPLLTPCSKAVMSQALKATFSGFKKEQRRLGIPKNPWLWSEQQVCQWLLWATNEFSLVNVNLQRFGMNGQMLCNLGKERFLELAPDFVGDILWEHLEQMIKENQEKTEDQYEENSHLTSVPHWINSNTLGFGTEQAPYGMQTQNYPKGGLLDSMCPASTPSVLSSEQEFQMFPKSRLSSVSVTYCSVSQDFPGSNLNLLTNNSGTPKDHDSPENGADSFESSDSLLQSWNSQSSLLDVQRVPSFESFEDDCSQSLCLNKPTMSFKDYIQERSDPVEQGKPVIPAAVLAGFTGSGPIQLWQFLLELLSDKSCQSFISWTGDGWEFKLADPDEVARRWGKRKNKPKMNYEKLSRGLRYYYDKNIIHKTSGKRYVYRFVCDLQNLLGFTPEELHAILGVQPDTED
The method, boiled down:
as §1

The target of a further assay is T12, ELF5 (Homo sapiens, UniProt Q9UKW6-2 1-255).
T12 sequence: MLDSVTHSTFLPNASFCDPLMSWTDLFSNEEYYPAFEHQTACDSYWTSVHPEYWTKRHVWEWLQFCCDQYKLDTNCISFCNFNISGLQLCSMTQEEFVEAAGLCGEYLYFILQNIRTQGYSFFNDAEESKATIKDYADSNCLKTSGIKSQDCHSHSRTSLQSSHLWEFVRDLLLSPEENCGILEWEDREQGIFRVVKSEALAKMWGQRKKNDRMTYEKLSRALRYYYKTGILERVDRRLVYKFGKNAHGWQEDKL
The method, boiled down: as §1

The next assay has as its target T13, ETV3 (Homo sapiens, UniProt P41162-2 1-143).
T13 sequence: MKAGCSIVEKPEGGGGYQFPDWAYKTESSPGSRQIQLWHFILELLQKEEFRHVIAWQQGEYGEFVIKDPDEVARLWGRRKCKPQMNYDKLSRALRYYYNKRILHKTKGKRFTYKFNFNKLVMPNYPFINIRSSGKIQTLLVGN
An outline of the steps: as §1

Another assay deals with ETV6 (Homo sapiens, UniProt P41212 1-452). An outline of the steps: as §1
Chain of ETV6 (P41212 whole entry): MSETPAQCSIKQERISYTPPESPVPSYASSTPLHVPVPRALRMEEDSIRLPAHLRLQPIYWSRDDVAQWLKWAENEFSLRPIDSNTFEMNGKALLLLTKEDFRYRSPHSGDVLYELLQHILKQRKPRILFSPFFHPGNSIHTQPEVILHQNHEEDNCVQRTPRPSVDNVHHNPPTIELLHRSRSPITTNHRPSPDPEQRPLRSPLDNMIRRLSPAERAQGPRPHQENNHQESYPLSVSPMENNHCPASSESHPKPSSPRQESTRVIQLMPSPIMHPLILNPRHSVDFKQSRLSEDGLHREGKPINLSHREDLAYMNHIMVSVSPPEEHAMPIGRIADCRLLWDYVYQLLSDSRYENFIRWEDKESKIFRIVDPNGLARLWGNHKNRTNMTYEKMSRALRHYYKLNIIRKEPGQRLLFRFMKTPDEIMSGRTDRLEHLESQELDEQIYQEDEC

Chain of CRX (O43186 whole entry): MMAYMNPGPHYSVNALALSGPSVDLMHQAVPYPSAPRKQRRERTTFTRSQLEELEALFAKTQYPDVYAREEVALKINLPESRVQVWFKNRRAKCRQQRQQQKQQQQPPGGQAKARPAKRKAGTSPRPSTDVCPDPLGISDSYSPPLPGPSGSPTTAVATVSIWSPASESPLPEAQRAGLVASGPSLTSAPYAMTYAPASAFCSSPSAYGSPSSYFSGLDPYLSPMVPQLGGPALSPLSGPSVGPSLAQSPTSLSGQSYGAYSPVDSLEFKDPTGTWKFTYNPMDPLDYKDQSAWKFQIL
Chain of ELF1 (P32519 whole entry): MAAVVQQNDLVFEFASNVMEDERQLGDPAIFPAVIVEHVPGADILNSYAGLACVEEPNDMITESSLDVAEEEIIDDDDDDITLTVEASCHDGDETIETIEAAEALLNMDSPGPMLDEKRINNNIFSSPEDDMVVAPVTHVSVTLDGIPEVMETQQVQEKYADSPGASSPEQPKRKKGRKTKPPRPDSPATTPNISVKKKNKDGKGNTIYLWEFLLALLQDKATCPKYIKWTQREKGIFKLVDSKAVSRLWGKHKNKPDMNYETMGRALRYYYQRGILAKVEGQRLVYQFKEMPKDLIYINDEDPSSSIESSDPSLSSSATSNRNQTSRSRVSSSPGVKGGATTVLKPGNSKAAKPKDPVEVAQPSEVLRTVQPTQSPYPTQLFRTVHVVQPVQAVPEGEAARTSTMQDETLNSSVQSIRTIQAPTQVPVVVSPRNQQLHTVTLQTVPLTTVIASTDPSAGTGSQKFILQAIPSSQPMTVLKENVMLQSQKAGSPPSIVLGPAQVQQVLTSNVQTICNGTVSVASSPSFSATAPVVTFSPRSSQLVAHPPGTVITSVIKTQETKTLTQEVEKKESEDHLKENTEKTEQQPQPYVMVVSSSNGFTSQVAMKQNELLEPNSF
Chain of ETV1 (P50549 whole entry): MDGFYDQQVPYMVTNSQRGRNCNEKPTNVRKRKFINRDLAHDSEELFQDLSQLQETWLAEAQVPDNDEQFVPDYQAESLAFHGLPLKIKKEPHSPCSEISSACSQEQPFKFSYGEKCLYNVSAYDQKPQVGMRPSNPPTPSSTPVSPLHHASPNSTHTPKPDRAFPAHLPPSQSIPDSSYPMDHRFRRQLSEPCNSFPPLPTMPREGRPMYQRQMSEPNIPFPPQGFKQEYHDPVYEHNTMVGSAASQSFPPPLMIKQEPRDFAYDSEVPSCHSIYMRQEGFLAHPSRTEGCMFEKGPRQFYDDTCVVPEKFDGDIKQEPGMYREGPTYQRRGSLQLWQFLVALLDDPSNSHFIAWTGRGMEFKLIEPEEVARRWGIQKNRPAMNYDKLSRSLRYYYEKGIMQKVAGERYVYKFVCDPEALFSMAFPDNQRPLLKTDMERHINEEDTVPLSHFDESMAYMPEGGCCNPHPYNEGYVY

As for GATCAC, the binding signal with ELK1 is 1.01 fold enrichment (6-mer frequency, TF over GST control); in the assay with ELF1, 1.02 fold enrichment (6-mer frequency, TF over GST control); in the assay with ELK3 it was 1.16 fold enrichment (6-mer frequency, TF over GST control); with SPIC, 1.01 fold enrichment (6-mer frequency, TF over GST control); with ELF3 it was 1.04 fold enrichment (6-mer frequency, TF over GST control); in the assay with CRX, 1.09 fold enrichment (6-mer frequency, TF over GST control). For the same sequence, the binding signal in the assay with SPDEF is 1 fold enrichment (6-mer frequency, TF over GST control).
Take AGTTTG: the binding signal with SPIC was 1.06 fold enrichment (6-mer frequency, TF over GST control); in the assay with ELK4, 1.03 fold enrichment (6-mer frequency, TF over GST control); in the assay with ERF, 1.01 fold enrichment (6-mer frequency, TF over GST control).
For AGGTGT, the binding signal with SPIC was 1.02 fold enrichment (6-mer frequency, TF over GST control); with ELF3 it was 1.05 fold enrichment (6-mer frequency, TF over GST control).
Regarding AGTAGC, the binding signal with GABPA was 1.03 fold enrichment (6-mer frequency, TF over GST control); with EHF it was 1.01 fold enrichment (6-mer frequency, TF over GST control); with SPI1, 1.22 fold enrichment (6-mer frequency, TF over GST control); in the assay with ELK3 it was 1.05 fold enrichment (6-mer frequency, TF over GST control); in the assay with FEV it was 1.04 fold enrichment (6-mer frequency, TF over GST control); with SPIC it was 1.04 fold enrichment (6-mer frequency, TF over GST control). Besides, the binding signal in the assay with ELF3 is 1.03 fold enrichment (6-mer frequency, TF over GST control); with ETV1, 1.05 fold enrichment (6-mer frequency, TF over GST control); in the assay with ERF it was 1.01 fold enrichment (6-mer frequency, TF over GST control); in the assay with ETS2, 1.07 fold enrichment (6-mer frequency, TF over GST control); with ELF5 it was 1.04 fold enrichment (6-mer frequency, TF over GST control); in the assay with ETV3, 1.08 fold enrichment (6-mer frequency, TF over GST control). For the same sequence, the binding signal in the assay with ETV6 is 1.08 fold enrichment (6-mer frequency, TF over GST control).
